In PubChem BioAssay (Tox21):
Results filed as inconclusive are left out. Active and inactive are the calls of the source. Unless noted, calls follow the shape of the dose curve; as a rule, active = well fitted curve in the direction sought with a large enough effect in the repeat runs; inconclusive = weak or mixed curves; inactive = no such curve, though single readings can be large; an effect the other way counts as inactive or inconclusive.

How the values were obtained:
[1] = biological target: Thyrotropin receptor (Homo sapiens) (UniProt P16473); assay: qHTS assay to identify small molecule antagonists of the thyroid stimulating hormone receptor (TSHR) signaling pathway (AID 1259385; calls by dose curve; also: nearly all actives have a fitted effect of over 20% in size)
Sequence of Thyrotropin receptor (Homo sapiens) (P16473 whole entry, looked up): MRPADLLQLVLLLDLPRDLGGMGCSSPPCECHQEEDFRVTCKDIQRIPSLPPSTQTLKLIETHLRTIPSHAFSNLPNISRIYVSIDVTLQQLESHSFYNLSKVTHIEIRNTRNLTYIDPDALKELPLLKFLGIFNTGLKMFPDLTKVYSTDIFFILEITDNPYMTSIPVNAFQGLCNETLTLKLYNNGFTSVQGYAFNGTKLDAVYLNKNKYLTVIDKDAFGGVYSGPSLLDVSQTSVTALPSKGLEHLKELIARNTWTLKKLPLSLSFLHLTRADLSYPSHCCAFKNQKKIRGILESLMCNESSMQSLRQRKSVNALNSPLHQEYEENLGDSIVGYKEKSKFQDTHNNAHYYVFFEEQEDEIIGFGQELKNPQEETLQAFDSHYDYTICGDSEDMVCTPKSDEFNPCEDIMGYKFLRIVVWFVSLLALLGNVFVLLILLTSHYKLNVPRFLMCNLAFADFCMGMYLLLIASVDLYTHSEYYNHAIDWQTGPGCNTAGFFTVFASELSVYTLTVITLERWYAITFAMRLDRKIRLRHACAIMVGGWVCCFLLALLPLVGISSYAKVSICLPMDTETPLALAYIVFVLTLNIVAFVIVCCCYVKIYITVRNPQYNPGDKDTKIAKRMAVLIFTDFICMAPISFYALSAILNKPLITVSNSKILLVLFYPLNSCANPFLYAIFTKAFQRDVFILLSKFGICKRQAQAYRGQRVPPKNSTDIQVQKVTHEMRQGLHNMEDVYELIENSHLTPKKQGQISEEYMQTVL
Outline: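 TSHR-HEK293 cells (800/well) plated 18 h, then compounds with Ro20-1724 and TSH at 1.5 ng/mL final, 30 min at room temperature. cAMP quantified by HTRF (cAMP-d2/anti-cAMP-cryptate, 1 h); 15 concentrations in triplicate.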

[2] = qHTS assay to identify small molecule agonists of the estrogen receptor alpha (ER-alpha) signaling pathway in the presence of an antagonist - cell viability counter screen (AID 1259386);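 also: series mostly up to about 92 µM; cells exposed to compounds for 22 h at 37 °C before the viability read; nearly all actives have a fitted effect of over 30% in size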
Outline: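 ICI-182,780 at 10.0nM final accompanies the compound titration (15 concentrations, 22hr, 37C) on VM7Luc4E2 cells. The CellTiter-Fluor fluorescence readout runs in the same wells as the luciferase assay.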

[3] = biological target: Progesterone receptor (Homo sapiens) (UniProt P06401); assay: qHTS assay to identify small molecule antagonists of the progesterone receptor (PR) signaling pathway (AID 1346795; active = well fitted inhibition curve with a large enough effect in the signal ratio in the repeat runs, not every such curve was filed as active; the % refers to the signal ratio)
Sequence of Progesterone receptor (Homo sapiens) (P06401 whole entry, looked up): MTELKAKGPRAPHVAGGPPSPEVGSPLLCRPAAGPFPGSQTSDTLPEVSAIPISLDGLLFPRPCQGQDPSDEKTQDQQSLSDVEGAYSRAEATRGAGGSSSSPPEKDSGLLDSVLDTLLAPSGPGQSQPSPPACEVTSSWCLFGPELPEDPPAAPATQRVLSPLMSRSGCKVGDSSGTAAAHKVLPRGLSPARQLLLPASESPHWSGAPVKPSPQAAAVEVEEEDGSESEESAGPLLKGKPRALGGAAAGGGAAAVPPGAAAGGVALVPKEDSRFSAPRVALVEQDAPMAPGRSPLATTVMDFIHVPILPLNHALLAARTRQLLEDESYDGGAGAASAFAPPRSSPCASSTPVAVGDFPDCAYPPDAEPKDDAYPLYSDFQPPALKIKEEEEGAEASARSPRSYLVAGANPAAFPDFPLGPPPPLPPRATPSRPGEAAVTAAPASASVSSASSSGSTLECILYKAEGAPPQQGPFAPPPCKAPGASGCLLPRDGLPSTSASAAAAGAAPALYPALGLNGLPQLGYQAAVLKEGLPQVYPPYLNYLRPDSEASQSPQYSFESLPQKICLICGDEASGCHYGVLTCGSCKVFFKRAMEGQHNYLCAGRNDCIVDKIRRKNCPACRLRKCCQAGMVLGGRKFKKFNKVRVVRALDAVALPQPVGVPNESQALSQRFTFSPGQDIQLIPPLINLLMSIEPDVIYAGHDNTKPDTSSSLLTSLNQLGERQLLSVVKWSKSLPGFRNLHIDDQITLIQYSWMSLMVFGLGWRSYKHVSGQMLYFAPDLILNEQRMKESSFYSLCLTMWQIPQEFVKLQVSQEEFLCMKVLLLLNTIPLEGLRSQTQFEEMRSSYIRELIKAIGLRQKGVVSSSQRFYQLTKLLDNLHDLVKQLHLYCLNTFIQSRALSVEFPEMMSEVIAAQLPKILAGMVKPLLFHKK
Outline: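 Read-out is fluorescence from the LiveBLAzer B/G FRET substrate, cleaved by a UAS-controlled beta-lactamase in PR-UAS-bla HEK293T cells after 16 hr exposure to compound plus 1 nM promegestone (final), followed by 2 hr at room temperature.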

[4] = qHTS assay to identify small molecule agonists of the progesterone receptor (PR) signaling pathway - cell viability counter screen (AID 1346799; calls by dose curve; also: nearly all actives have a fitted effect of over 45% in size)
Outline: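 Luminescence from CellTiter-Glo, added after the beta-lactamase FRET read in the same wells, gave cytotoxicity in PR-UAS-bla HEK293T cells treated with compounds for 16 hr at 37C.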

[5] = qHTS assay to identify small molecule antagonists of the TGF-beta/Smad signaling pathway - cell viability counter screen (AID 1346824); also: nearly all actives have a fitted effect of over 50% in size
Outline: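 SBE-bla HEK 293T cells, incubated overnight, then compound plus 0.25 ng/mL TGF-beta1 (stock added) for 5 hr at 37 C. Viability was read in the same wells by CellTiter-Glo luminescence after 30 min at room temperature.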

[6] = qHTS assay to identify small molecule agonists of the TGF-beta/Smad signaling pathway - cell viability counter screen (AID 1346829); also: top concentration of the series differs between compounds; nearly all actives have a fitted effect of over 45% in size
Outline: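 Here the cytotoxicity of library compounds is measured in SBE-bla HEK 293T cells treated for 5 hr, using CellTiter-Glo added to wells already read for the beta-lactamase reporter.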

[7] = qHTS assay to identify small molecule agonists of the TGF-beta/Smad signaling pathway (AID 1346859; active = well fitted activation curve with a large enough effect in the signal ratio in the repeat runs, not every such curve was filed as active; the % refers to the signal ratio; also: series mostly up to about 77 µM)
Outline: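 SBE-bla HEK 293T, 4,000 cells/well, plated o/n; cpd in DMSO, 5 hr, 37 C/5% CO2; B/G FRET substrate 2 hr RT; ex 405, em 460/530 nm.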

[8] = biological target: Thyrotropin-releasing hormone receptor (Homo sapiens) (UniProt P34981); assay: qHTS assay to identify small molecule antagonists of the thyrotropin-releasing hormone receptor (TRHR) signaling pathway (AID 1346877; active = well fitted inhibition curve with a large enough effect in the repeat runs, not every such curve was filed as active; also: series mostly up to about 51 µM)
Sequence of Thyrotropin-releasing hormone receptor (Homo sapiens) (P34981 whole entry, looked up): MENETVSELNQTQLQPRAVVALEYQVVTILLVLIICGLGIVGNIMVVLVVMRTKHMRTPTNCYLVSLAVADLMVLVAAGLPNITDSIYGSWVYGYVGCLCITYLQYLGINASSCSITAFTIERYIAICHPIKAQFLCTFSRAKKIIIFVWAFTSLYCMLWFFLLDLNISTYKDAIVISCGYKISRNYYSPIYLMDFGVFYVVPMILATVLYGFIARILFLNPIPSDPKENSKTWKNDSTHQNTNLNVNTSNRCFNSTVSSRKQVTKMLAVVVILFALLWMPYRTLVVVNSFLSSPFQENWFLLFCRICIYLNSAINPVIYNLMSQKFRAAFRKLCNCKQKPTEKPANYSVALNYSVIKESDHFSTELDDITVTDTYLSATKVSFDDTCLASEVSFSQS
Outline: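 Screening used HEK293 cells engineered with TRHR, with a brief 5 min room-temperature compound exposure preceding addition of TRH to 1 nM. The read-out was kinetic calcium-dye fluorescence, concentration-response from 15 doses in triplicate.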

[9] = biological target: Thyrotropin-releasing hormone receptor (Homo sapiens) (UniProt P34981); assay: qHTS assay to identify small molecule agonists of the thyrotropin-releasing hormone receptor (TRHR) signaling pathway (AID 1346891; calls by dose curve; also: series mostly up to about 58 µM)
Outline: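 Intracellular calcium rise, read as fluorescence every second for 3 min, served as the agonist signal in dye-loaded HEK293 cells expressing TRHR; each compound ran at 15 concentrations in triplicate.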

[10] = Human pregnane X receptor (PXR) small molecule agonists, qHTS cell viability counter screen (AID 1346977); also: nearly all actives have a fitted effect of over 50% in size
Outline: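 PXR-Luc HepG2, 2,000 cells/well, 5% charcoal-stripped FBS; 5hr settle; cpd 24hr, 37C/5% CO2; CellTiter-Fluor at 23hr, read 1hr later (fluorescence).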

[11] = Caspase-3/7 induction in HepG2 cells by small molecules, qHTS assay (AID 1346978); also: nearly all actives have a fitted effect of over 15% in size
Outline: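 Wild-type HepG2 cells, 2,000/well, settled 5 hr at 37 C and 5% CO2, then compound-treated for 17 hr; caspase-3/7 activity read by luminescent Caspase-Glo 3/7 after 30 min at room temperature.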

[12] = Caspase-3/7 induction in CHO-K1 cells by small molecules, qHTS cell viability counter screen (AID 1346979); also: nearly all actives have a fitted effect of over 35% in size
Outline: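 Cells (CHO-K1, wild type) are plated at 1,500 per well and incubated 5hr. Test compounds in DMSO are then pinned in, followed by 16hr at 37C and 5% CO2. Viability is read by CellTiter-Fluor fluorescence after 1hr.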

[13] = Caspase-3/7 induction in CHO-K1 cells by small molecules, qHTS assay (AID 1346980); also: nearly all actives have a fitted effect of over 15% in size
Outline: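 Wild-type CHO-K1 cells exposed to compounds for 17hr at 37 C, 5% CO2. Caspase-3/7 activity then measured by Caspase-Glo 3/7 luminescence after 30min at room temperature.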

[14] = Caspase-3/7 induction in HepG2 cells by small molecules, qHTS cell viability counter screen (AID 1346981); also: series mostly up to about 92 µM; nearly all actives have a fitted effect of over 30% in size
Outline: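 Multiplexed with the caspase-3/7 assay: HepG2 cells, 16 hr compound treatment, CellTiter-Fluor viability detection by fluorescence.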

[15] = biological target: Nuclear receptor subfamily 1 group I member 2 (Homo sapiens) (UniProt O75469); assay: Human pregnane X receptor (PXR) small molecule agonists, qHTS assay (AID 1346982); also: nearly all actives have a fitted effect of over 35% in size
Sequence of Nuclear receptor subfamily 1 group I member 2 (Homo sapiens) (O75469 whole entry, looked up): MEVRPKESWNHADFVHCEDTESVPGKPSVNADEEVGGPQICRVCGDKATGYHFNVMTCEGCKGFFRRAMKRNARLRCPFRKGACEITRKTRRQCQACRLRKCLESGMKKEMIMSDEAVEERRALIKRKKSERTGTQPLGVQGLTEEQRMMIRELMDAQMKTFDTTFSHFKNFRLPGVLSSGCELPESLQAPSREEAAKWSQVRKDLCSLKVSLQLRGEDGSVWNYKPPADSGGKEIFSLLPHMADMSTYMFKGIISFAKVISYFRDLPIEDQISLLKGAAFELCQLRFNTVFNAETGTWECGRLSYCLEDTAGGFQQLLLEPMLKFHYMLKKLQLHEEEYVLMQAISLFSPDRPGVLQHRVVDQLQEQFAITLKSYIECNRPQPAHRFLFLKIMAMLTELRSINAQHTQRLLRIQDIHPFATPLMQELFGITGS
Outline: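 We seeded PXR-Luc HepG2 cells in assay medium containing 5% charcoal-stripped FBS, added compounds 5 hr later, incubated 24 hr, and read luminescence with ONE-Glo reagent.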

[16] = biological target: Progesterone receptor (Homo sapiens) (UniProt P06401); assay: qHTS assay to identify small molecule agonists of the progesterone receptor (PR) signaling pathway (AID 1346784; calls by dose curve; also: nearly all actives have a fitted effect of over 30% in size)
Outline: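 Beta-lactamase reporter read-out: after 16 hr compound treatment at 37C and a further 2 hr at room temperature with LiveBLAzer B/G FRET substrate, fluorescence was measured in PR-UAS-bla HEK 293T cells grown in 2% charcoal-stripped serum.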

[17] = qHTS assay to identify small molecule antagonists of the progesterone receptor (PR) signaling pathway - cell viability counter screen (AID 1346798);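 also: HEK293T PR-UAS-bla cells stimulated with the agonist R5020; series mostly up to about 92 µM; nearly all actives have a fitted effect of over 50% in size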
Outline: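 HEK293T PR-UAS-bla, 2% charcoal-stripped FBS; 4 hr pre-plate; cpd + R5020, 16 h 37C; LiveBLAzer read first; then CellTiter-Glo 30 min RT, luminescence.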

[18] = biological target: Nuclear receptor subfamily 1 group I member 2 (Rattus norvegicus) (UniProt Q9R1A7); assay: Rat pregnane X receptor (rPXR) activation by small molecules, qHTS assay (AID 1346983); conditions: rPXR luciferase reporter cells, One-Glo luminescence, 24 h; stronger effect = higher value; also: nearly all actives have a fitted effect of over 20% in size
Sequence of Nuclear receptor subfamily 1 group I member 2 (Rattus norvegicus) (Q9R1A7 whole entry, looked up): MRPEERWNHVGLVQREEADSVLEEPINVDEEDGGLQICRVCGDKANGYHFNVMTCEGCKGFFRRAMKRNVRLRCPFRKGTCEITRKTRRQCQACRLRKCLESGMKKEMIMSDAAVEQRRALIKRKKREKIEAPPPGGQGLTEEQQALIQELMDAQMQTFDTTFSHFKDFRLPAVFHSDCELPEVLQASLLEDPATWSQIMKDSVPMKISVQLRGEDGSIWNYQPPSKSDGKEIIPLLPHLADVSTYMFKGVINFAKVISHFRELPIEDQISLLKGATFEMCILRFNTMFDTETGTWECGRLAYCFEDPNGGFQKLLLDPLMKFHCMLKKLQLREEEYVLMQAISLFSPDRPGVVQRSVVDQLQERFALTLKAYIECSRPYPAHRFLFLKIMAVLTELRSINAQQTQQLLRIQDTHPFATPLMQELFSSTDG
Outline: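 Cell-based rPXR activation assay: rPXR cells, 2,000 per well, rested 5hr at 37 C, then exposed to compounds in DMSO for 24 hr at 37 C. Luciferase activity read by One-Glo luminescence after 30 min at room temperature.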

[19] = biological target: Nuclear receptor subfamily 1 group I member 2 (Homo sapiens) (UniProt O75469); assay: CYP3A4 induction through human pregnane X receptor (PXR) by small molecules, qHTS assay (AID 1346984); also: nearly all actives have a fitted effect of over 40% in size
Outline: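 qHTS, concentration-response format: HepG2 DPX-2 line, PXR/CYP3A4-luc. Exposure 24 h, 37C. Substrate Luciferin-IPA 3uM final, 3 h. Detection One-Glo, 30 min RT.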

[20] = biological target: Nuclear receptor subfamily 1 group I member 2 (Homo sapiens) (UniProt O75469); assay: Human pregnane X receptor (PXR) activation by small molecules, qHTS assay (AID 1346985); also: nearly all actives have a fitted effect of over 40% in size
Outline: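 DPX-2 cells (HepG2 co-transfected with a PXR response element and a CYP3A4-promoter luciferase construct) were seeded at 2,000 per well, rested 5 hr at 37C, then exposed to DMSO-dissolved compounds for 24 hr. Activation was read as luciferase luminescence.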
% is scaled to controls: 0 for no effect and ±100 for the full control effect.

Cc1cccc(OCC(O)CNC(C)(C)C)c1C (centres undefined)
inactive: outcome [1] | Potency [2] | Potency [3] | Potency [4] | outcome [5] | outcome [6] | outcome [7] | outcome [8] | outcome [9] | Potency [10] | Potency [11] | Potency [12] | outcome [13] | Potency [14] | Potency [15]

CCN1CCc2nc(N)oc2CC1
inactive: outcome [1] | Potency [16] | Potency [3] | Potency [17] | Potency [4] | outcome [5] | outcome [6] | outcome [7] | outcome [8] | outcome [9] | Potency [10] | Potency [11] | Potency [12] | outcome [13] | Potency [14] | max activation [18] -5.4% | Potency [19] | Potency [20]

C=CCCCCCCCCCCCC
inactive: outcome [1] | Potency [2] | Potency [17] | Potency [4] | outcome [5] | outcome [6] | outcome [7] | outcome [8] | outcome [9] | Potency [10] | Potency [11] | Potency [12] | Potency [14] | Potency [15]

C=C(C)C(=O)OCCNC(C)(C)C
inactive: outcome [1] | Potency [2] | outcome [5] | outcome [6] | outcome [7] | outcome [8] | outcome [9] | Potency [10] | Potency [11] | Potency [12] | Potency [14] | Potency [15]

CCCCNc1ccc(C(=O)OCCN(C)C)cc1
inactive: outcome [1] | Potency [16] | Potency [3] | Potency [17] | Potency [4] | outcome [5] | outcome [6] | outcome [7] | outcome [8] | outcome [9] | Potency [10] | Potency [11] | Potency [12] | outcome [13] | Potency [14] | max activation [18] -1.52%

c1ccc2c(c1)ccc1c3ccccc3ccc21
inactive: outcome [1] | Potency [2] | Potency [17] | Potency [4] | outcome [5] | outcome [6] | outcome [7] | outcome [8] | outcome [9] | Potency [10] | Potency [11] | Potency [12] | outcome [13] | Potency [14] | Potency [15]

CC(COC(C)(C)C)OCCCO (centres undefined)
inactive: outcome [1] | Potency [2] | Potency [3] | Potency [17] | outcome [5] | outcome [6] | outcome [7] | outcome [8] | outcome [9] | Potency [10] | Potency [11] | outcome [13] | Potency [14] | Potency [15]
